# Measurements as given in PubChem BioAssay.
# Active and inactive are the calls of the source.
# Tests used:
# [1] = tested on: Human papillomavirus type 1a protein E7 (residues 44-93); assay: small molecules binding HPV E7 44-93 – biochemical, small-molecule microarray, residues 44-93, 635 nm fluorescence, primary screen (AID 1108); settings: fluorescence 635 nm, higher = more signal;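 further: E7 fragment applied at 1 µg/mL in TBST for 1 h at 4 C; score combines spot fluorescence with its signal to noise ratio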
# [2] = hepatitis C replication reporter changes, two-sided – Huh7 cells, luciferase reporter, HCV replication inhibitor project, primary screen (AID 1109); settings: Huh7 HCV replicon luciferase reporter, 48 h; higher = more signal;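 further: huh7 hepatoma cells harbouring a luciferase neomycin HCV replicon reporter; luciferase luminescence as measure of HCV replicon replication; test concentration not given here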
# [3] = target: Left-right determination factor 2 (Homo sapiens) (UniProt O00292); assay: small molecules binding LEFTY2 protein – biochemical, small-molecule microarray, 635 nm fluorescence scan, primary screen (AID 1110); settings: higher = more signal
# [4] = target: Calmodulin-1 (Homo sapiens) (UniProt P0DP23); assay: small molecules binding calmodulin-1 with EGTA – biochemical, small-molecule microarray, Cy5-labelled CALM1, profiling panel (AID 1111); settings: Cy5-CALM1 binding fluorescence, higher = more signal;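 further: labelled calmodulin applied in Tris saline Tween buffer holding calcium plus EGTA and DTT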
# [5] = target: Calmodulin-1 (Homo sapiens) (UniProt P0DP23); assay: small molecules binding Ca-loaded calmodulin-1 – biochemical, small-molecule microarray, Cy5-labelled CALM1, plus calcium, artefact control for SMM control-protein annotation, profiling panel (AID 1112); settings: Cy5-CALM1 binding fluorescence, higher = more signal;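 further: score merges spot fluorescence with signal to noise from triplicate slides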
# [6] = probe aWnt5a binding to arrayed compounds – biochemical, biotinylated probe, 635/667 nm fluorescence, primary screen (AID 1113); settings: small-molecule microarray, higher = more signal;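 further: score merges 667 nm fluorescence intensity with signal-to-noise per printed feature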
# [7] = probe aShh binding to arrayed compounds – biochemical, biotinylated probe, 635/667 nm fluorescence, primary screen (AID 1114); settings: small-molecule microarray, higher = more signal;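 further: probe is biotin-labelled aShh protein from a stem cell growth factor screen; measures binding of labelled protein to compounds printed on the slide; score merges feature fluorescence at 667 nm with signal-to-noise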
# [8] = probe aNog binding to arrayed compounds – biochemical, biotinylated probe, 635/667 nm fluorescence, primary screen (AID 1115); settings: small-molecule microarray, higher = more signal;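 further: probe is biotinylated aNog protein used at 0.15 µg/mL for 1 h at 4 C; z-score combines 667 nm fluorescence of each spot with its signal to noise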
# [9] = target: Torsin-1A-interacting protein 1 (Homo sapiens) (UniProt Q5JTV8); assay: compound microarray binding of lysate hLAP1 – cell lysate, small-molecule microarray, COS7 lysate, 635/667 nm fluorescence, primary screen (AID 1116); settings: 635 nm fluorescence, higher = more signal
# [10] = target: Alpha-bungarotoxin (Bungarus multicinctus) (UniProt P60615); assay: compounds binding labelled alpha-BTX control protein – biochemical, small-molecule microarray, Alexa647 label, 635/667 nm fluorescence, artefact control for SMM control protein annotation, profiling panel (AID 1117); settings: alpha-BTX-A647 binding fluorescence, higher = more signal
# Albumin (Bos taurus) = Albumin (Bos taurus) (UniProt P02769); assay: compounds binding labelled BSA control protein – biochemical, small-molecule microarray, Alexa647 label, 635/667 nm fluorescence, artefact control for SMM control protein annotation, profiling panel (AID 1118); settings: BSA-A647 binding, fluorescence 635 nm, higher = more signal;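 further: score merges 667 nm emission intensity and signal-to-noise per printed compound spot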
# [11] = probe aXIP binding to arrayed compounds – biochemical, NeuroSMM set, 635/667 nm fluorescence, primary screen (AID 1119); settings: small-molecule microarray, higher = more signal, called active from +8 up or from −8 down;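 further: probe is the protein aXip251-270 applied at 1 µg/mL to compound-printed slides; binding of probe to printed compounds measured as 667 nm fluorescence plus signal to noise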
# [12] = probe aNOTCH3 binding on compound microarray – biochemical, small-molecule microarray, 635/667 nm fluorescence, primary screen (AID 1120); settings: higher = more signal;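 further: probe is a biotin-tagged antibody raised against NOTCH3 rather than NOTCH3 protein; score merges spot fluorescence near 667 nm with spot signal to noise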
# [13] = probe aNOTCH2 binding on compound microarray – biochemical, small-molecule microarray, 635/667 nm fluorescence, primary screen (AID 1121); settings: higher = more signal;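 further: score merges feature fluorescence read at 667 nm with its signal to noise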
# [14] = target: Carbonic anhydrase 2 (Homo sapiens) (UniProt P00918); assay: compounds binding carbonic anhydrase 2 – biochemical, small-molecule microarray, Alexa647-labelled CAII, profiling panel (AID 1122); settings: CAII-A647 binding fluorescence, higher = more signal
# [15] = COS7 lysate on small-molecule microarray, probe aHis, 635 nm (AID 1123); settings: COS7 cell lysate, fluorescence, higher = more signal;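 further: z-score combines 667nm fluorescence intensity with signal-to-noise per printed compound spot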
# [16] = probe aLAP1 signal on lysate-treated microarray – cell lysate, small-molecule microarray, COS7 lysate, primary screen (AID 1124); settings: probe aLAP1, fluorescence, higher = more signal;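 further: lysate comes from COS7 cells expressing LAP1 and is applied at 0.3 µg/mL; score merges spot fluorescence near 667 nm with signal-to-noise over triplicate slides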
# Sam68 (KHDRBS1) = assay: compounds binding KHDRBS1 protein – biochemical, small-molecule microarray, 635 nm fluorescence, primary screen (AID 1125); settings: higher = more signal;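 further: score merges 667 nm channel intensity with signal to noise over triplicate slides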
# [17] = tested on: Chordin-like protein 2 (CHRDL2); assay: compounds binding chordin-like 2 – biochemical, small-molecule microarray, 635 nm fluorescence, primary screen (AID 1126); settings: fluorescence 635 nm, higher = more signal;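 further: printed compound slides probed with Chrdl2 protein at 4 µg/mL for 1 h at 4 C; score merges 667 nm emission intensity with signal to noise over three replicate slides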
# [18] = target: Concanavalin-A (Canavalia ensiformis) (UniProt P02866); assay: compounds binding concanavalin A lectin – biochemical, small-molecule microarray, Alexa647 label, 635 nm, artefact control for SMM control protein annotation, primary screen (AID 1127); settings: ConA-A647 binding fluorescence, higher = more signal;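 further: z combines 667 nm emission intensity with signal-to-noise across three replicate slides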
# Sequence of Concanavalin-A (Canavalia ensiformis) (P02866 whole entry, looked up): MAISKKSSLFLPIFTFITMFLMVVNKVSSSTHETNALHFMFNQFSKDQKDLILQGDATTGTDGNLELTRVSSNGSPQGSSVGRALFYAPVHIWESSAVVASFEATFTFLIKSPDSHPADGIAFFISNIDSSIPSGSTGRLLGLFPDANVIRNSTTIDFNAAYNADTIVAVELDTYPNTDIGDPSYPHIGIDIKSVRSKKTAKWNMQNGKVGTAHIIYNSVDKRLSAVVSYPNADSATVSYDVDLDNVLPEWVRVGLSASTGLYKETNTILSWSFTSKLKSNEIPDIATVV
# Sequence of Torsin-1A-interacting protein 1 (Homo sapiens) (Q5JTV8 whole entry, looked up): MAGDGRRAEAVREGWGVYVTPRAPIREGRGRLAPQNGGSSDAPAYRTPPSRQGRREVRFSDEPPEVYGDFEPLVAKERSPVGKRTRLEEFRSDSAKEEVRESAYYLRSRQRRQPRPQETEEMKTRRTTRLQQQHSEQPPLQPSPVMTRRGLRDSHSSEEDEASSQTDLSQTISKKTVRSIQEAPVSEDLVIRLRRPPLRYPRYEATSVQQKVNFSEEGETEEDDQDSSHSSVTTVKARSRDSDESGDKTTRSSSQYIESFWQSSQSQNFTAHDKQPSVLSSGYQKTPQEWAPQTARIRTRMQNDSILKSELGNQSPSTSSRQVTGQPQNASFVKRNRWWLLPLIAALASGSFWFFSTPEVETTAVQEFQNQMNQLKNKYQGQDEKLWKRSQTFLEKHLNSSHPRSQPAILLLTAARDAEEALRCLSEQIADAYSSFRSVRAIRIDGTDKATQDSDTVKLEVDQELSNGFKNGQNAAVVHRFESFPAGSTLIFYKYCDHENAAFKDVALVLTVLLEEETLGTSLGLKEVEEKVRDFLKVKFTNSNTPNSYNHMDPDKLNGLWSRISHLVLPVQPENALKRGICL
# Sequence of Left-right determination factor 2 (Homo sapiens) (O00292 whole entry, looked up): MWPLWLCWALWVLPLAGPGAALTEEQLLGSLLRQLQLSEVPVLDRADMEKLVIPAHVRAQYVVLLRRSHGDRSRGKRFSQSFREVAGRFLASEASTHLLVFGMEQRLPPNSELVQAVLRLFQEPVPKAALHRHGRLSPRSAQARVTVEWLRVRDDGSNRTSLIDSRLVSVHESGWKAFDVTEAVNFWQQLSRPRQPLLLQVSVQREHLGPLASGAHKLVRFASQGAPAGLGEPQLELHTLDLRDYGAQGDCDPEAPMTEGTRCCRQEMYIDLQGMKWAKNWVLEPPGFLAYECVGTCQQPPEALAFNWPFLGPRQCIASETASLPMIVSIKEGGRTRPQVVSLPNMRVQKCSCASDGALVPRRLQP
# Sequence of Alpha-bungarotoxin (Bungarus multicinctus) (P60615 whole entry, looked up): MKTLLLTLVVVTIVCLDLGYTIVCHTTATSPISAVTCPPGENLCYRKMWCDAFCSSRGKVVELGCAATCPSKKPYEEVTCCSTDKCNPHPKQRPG
# Sequence of Albumin (Bos taurus) (P02769 whole entry, looked up): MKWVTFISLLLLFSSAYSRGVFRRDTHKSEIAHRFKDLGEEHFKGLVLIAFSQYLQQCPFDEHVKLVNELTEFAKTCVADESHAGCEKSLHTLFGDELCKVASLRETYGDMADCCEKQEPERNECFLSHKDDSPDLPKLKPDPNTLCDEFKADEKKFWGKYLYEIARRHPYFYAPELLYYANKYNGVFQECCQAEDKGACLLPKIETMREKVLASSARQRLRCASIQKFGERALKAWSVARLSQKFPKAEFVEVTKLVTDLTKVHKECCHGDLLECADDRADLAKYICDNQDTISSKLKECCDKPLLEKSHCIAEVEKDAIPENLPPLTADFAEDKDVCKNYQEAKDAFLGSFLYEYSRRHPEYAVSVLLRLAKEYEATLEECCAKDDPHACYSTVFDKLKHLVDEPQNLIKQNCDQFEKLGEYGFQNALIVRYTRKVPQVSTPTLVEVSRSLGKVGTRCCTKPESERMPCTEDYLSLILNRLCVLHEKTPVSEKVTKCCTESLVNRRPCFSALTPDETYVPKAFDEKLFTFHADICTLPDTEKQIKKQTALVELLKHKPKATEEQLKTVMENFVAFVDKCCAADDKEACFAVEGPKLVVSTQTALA
SMILES,composite z-score [1],z-score [2],composite z-score [3],composite z-score [4],composite z-score [5],composite z-score [6],composite z-score [7],composite z-score [8],composite z-score [9],composite z-score [10],composite z-score (Albumin (Bos taurus)),composite Z-score [11],composite z-score [12],composite z-score [13],composite z-score [14],composite z-score [15],composite z-score [16],composite z-score (Sam68 (KHDRBS1)),composite z-score [17],composite z-score [18]
Cn1cccc1C(O)C1C=CC2C(=O)NC(=O)C2N1Nc1ccccn1 (stereo not given),-1.15,-0.803,-0.136,-0.0487,-0.472,-0.0512,0.0723,-0.0446,-0.0327,-0.086,0.809,0.0019 (inactive),-0.0166,-0.171,0.914,-0.318,0.503,-1.45,0.148,-0.0954
CN1C(=O)C2C=CC(C(O)C(c3ccccc3)c3ccccc3)N(NC(=O)OC(C)(C)C)C2C1=O (stereo not given),1.32,-0.527,-0.0483,2.75,1.09,0.306,0.915,2.09,2.59,2.04,1.03,1.84 (inactive),0.687,0.498,0.793,3.42,1,1.33,0.0789,1.19
COC(=O)C1(C)C=C2C(=C(c3ccccc3)C(=O)C2C)CN1 (stereo not given),-1.06,-0.546,-1.3,0.29,-0.0125,-0.034,-0.119,1.74,1.72,-0.422,0.226,-0.107 (inactive),-0.128,0.0633,0.479,0.895,-0.368,-0.999,-0.368,-1.06
CCCNC(=O)[C@@H]1c2ccccc2C(=O)N(c2ccc(C)cn2)[C@H]1c1ccc(CO)cc1,-1.05,0.0924,-0.181,-0.769,-0.462,-0.238,-0.0155,-0.434,0.185,0.4,0.206,-0.207 (inactive),-0.305,-0.109,0.769,-0.018,-0.514,-0.646,-0.382,-0.984
CC(C)(C)N1CC=CC23O[C@@H]4C=CCCOC(=O)C4[C@H]2C(=O)N(CCCCCO)[C@@H]3C1=O (stereo not given in full),0.433,0.651,-0.316,-0.582,-0.839,-0.0327,0.0796,-0.206,2.15,-0.949,0.568,0.08 (inactive),0.285,-0.175,0.874,0.518,0.726,0.598,-0.503,-0.339
CC(CCN1CCc2nc(-c3ccccc3)c(-c3ccccc3)cc2C1)=NO[C@H](C)c1cn([C@@H]2COC[C@H]2O)nn1,1.35,-0.883,0.0738,-0.307,-0.46,-0.0685,-0.0553,-0.025,0.438,0.872,0.156,-0.0135 (inactive),0.0864,-0.117,-0.089,0.507,0.222,1.31,0.0957,-0.411
CCCNC(=O)[C@@H]1c2ccccc2C(=O)N(Cc2ccccc2Cl)[C@H]1c1ccc(CO)cc1,1.22,-0.656,0.531,0.936,0.375,-0.0203,-0.0769,0.546,0.598,0.726,0.414,-0.231 (inactive),-0.0794,-0.0631,0.585,1.86,0.779,1.3,0.36,1.13
C#C[C@@H](CC)O[Si](C#Cc1ccc(Oc2ccccc2)cc1)(C(C)C)C(C)C,1.1,-0.715,0.341,-0.0885,-0.657,-0.0963,-0.0533,-0.254,0.368,0.0826,-0.109,0.317 (inactive),0.122,-0.11,0.535,0.476,0.339,1.3,0.234,0.218
COc1cccc([C@@H]2Oc3ccc(Br)cc3C(=O)[C@H]2O)c1,0.0288,3.55,0.171,0.042,-0.246,-0.124,-0.243,-0.257,0.43,0.599,0.705,0.38 (inactive),-0.0111,-0.084,0.439,0.599,0.214,0.26,0.432,1.11
CC(C)(C)N1C(=O)[C@H]2[C@H]3[C@H](O)[C@H](O)CC(=NOCc4ccccc4)[C@@H]3CC[C@H]2C1=O,0.093,0.656,1.08,-0.266,-0.717,-0.0194,-0.0146,-0.352,0.593,1.19,0.8,0.588 (inactive),0.111,-0.131,0.675,0.384,0.532,1.17,0.831,0.694
CO[C@@H]1COC(=O)[C@H](C)NC(=O)[C@@H](C)COC(=O)CCC[C@H]1C,0.379,-1.33,0.753,-0.485,-0.704,-0.101,-0.138,-0.169,0.268,-0.0916,-0.163,-0.0735 (inactive),0.111,-0.161,0.409,0.421,-0.0546,0.769,0.777,-0.288
